# Screening data deposited in PubChem BioAssay by several laboratories.
# WT yeast gro inh: growth inhibition of WT yeast, mitochondrial fusion screen; AID 1362; 190,000 compounds, 2.1% hits; inhibition, % at 10 µM; mitochondrial fusion phenotypic screen, WT strain; in the data active = inhibition above about 58%; tested in S. cerevisiae
# PERK inh: human PERK inhibition, primary cell-based screen; Q9NZJ5; CHO PERK-DD fusion, SEAP luminescence translation reporter; inhibition, % at 5.6 µM; 220,000 compounds, 0.17% hits; AID 1416;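 active = inhibition above the mean inhibition of all tested compounds plus 3 SD, set separately per screening campaign, cut at about 2.9% in these data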;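 also: PERK kinase domain activated by AP20187 dimerizer at 100 nM; 0% = DMSO with dimerizer and 100% = rapamycin at 8.4 µM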
# ROMK primary: human ROMK K+ channel modulation, primary screen; 130,000 compounds, 2% hits; B-score at 10 µM; Tet-inducible ROMK, thallium flux fluorescence; actives lie on both sides; AID 1918;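 active = signal ratio slope over the read window, or its plate-corrected B-score, at least 3 SD from the plate mean, either direction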;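 also: B-score of the F/F0 ratio slope over 7 to 12 s after thallium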
# Target sequence (P48048 whole entry, looked up): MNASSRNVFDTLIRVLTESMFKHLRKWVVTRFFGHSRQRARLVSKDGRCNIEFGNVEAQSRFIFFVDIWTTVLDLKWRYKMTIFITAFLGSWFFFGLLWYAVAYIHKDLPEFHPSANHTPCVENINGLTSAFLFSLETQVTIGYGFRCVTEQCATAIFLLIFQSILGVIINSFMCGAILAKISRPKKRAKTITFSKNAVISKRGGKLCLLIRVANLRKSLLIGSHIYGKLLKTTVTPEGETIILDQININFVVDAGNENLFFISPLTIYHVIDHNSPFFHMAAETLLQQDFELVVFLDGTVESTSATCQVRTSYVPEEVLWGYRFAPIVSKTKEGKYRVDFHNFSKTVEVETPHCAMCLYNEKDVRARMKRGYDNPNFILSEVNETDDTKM
# Arbovirus anti: blocks arbovirus infection. arbovirus infection cell-based antiviral screen. inhibition, % at 10 µM. 200,000 compounds, 0.37% hits. AID 1251; in the data active = inhibition above about 30%
# The depositor's hits bear a star; nt = no result given. The list is not random: actives were taken first. Their share in the collection is about 3.3%.
SMILES,WT yeast gro inh,PERK inh,ROMK primary,Arbovirus anti
Cc1onc(-c2c(Cl)cccc2Cl)c1C(=O)NCCN1CCOCC1,-4,2,0.47,0
Cc1nn(CC(=O)OCC(=O)Nc2ccccc2[N+](=O)[O-])c(C)c1[N+](=O)[O-],10,0,nt,-2
Cc1ccc(N(CCC(=O)O)S(=O)(=O)c2ccccc2)cc1,25,1,nt,15
c1ccc(C[n+]2c(-c3ccccc3)csc2Nc2ccccc2)cc1,10,1,nt,-5
CSc1nc2ccccc2n1CC(=O)Nc1ccccc1,6,0,nt,0
N#CC(c1ccccc1)c1ccc2c(C(F)(F)F)cc(C(F)(F)F)nc2n1 (stereo not drawn),74*,0,-0.46,-21
CCOc1ccc(OCC)c(C2C(C#N)=C(N)N(c3cccnc3)C3=C2C(=O)CC(C)(C)C3)c1 (stereo not drawn),2,0,0.49,5
CCN(CC)CCCN(Cc1cc2ccc(C)c(C)c2[nH]c1=O)C(=O)NC1CCCCC1,15,-1,nt,-4
FC(F)(F)c1ccccc1NC(=S)N/N=C1\CC2CC=CC12 (stereo not drawn),21,1,-0.014,-15
C=CCNC1=C(Cl)C(=O)N(c2cccc(Cl)c2Cl)C1=O,64*,1,nt,5
CC(=O)c1ccc(NC(=S)NC(C)CCc2ccccc2)cc1 (stereo not drawn),35,-1,-0.16,7
Cc1ccccc1C(=O)NNC(=S)NC(=O)c1ccc(Cl)cc1Cl,-9,1,4.9*,-19
COc1ccc(C(=O)Oc2cc(/C=N/NC(N)=S)ccc2OC)cc1,55,0,-0.023,16
COc1ccccc1/C=C/C=N\N1CCN(Cc2ccccc2Cl)CC1,63*,1,nt,-18
O=C(Nc1ccccc1)Nc1cc(Cl)cc(Cl)c1,89*,0,-0.099,-27
CN1CCN(C(=S)c2cn(CCOc3ccccc3)c3ccccc23)CC1,19,0,-1.2,-2
Cc1cc(C)cc(NC(=O)c2ccc(Cn3nc(C)c(Cl)c3C)o2)c1,74*,-1,-2.9,-33
Cc1ccc(Cn2c(C)cc3c(c2=O)C(c2cccs2)C(C#N)=C(N)O3)cc1 (stereo not drawn),2,-1,nt,-4
Cc1ccc(S(=O)(=O)n2c3ccc(Cl)cc3c3nc(C)sc32)cc1,64*,0,0.14,-5
CCCn1c(/C=N/Nc2nc3ccccc3[nH]2)nc2ccccc21,58*,-1,-0.99,-30
C=CCn1c(O)c(C2=c3ccccc3=NC2=O)sc1=Nc1ccc(O)cc1,94*,nt,nt,-34
O=C(Nc1nc(-c2ccccn2)cs1)c1cc2ccccc2o1,9,0,1,-24
Cn1c(CN2CCN(c3ccc(Cl)cc3)CC2)nc2ccccc21,17,-1,nt,17
CCC(C)c1ccc(NC(=S)NC2CCN(Cc3ccccc3)CC2)cc1 (stereo not drawn),75*,-1,nt,-34
CCOc1ccc(Nc2cc(C)nc(-n3nc(C)cc3C)n2)cc1,68,-2,2.7*,-1
SMILES,WT yeast gro inh,PERK inh,ROMK primary,Arbovirus anti
Cc1ccc(-c2cc(C(=O)OCn3nnc4ccccc4c3=O)c3ccccc3n2)cc1,0,1,1.8,0
CCOC(=O)c1ccc(N2C(=O)c3n[nH]c(C)c3C2c2ccc(OC)cc2)cc1 (stereo not drawn),0,-2,nt,12
O=C(N/N=C/c1ccc[nH]1)c1cc(-c2ccc(Cl)cc2)nc2ccccc12,69*,1,0.1,-11
Cc1nc(-c2cn[nH]c2-c2ccc(O)cc2O)cs1,11,0,-3.1*,9
O=c1ccccn1Cc1c(Cl)cccc1Cl,73*,1,nt,-3
CCCC(=O)Nc1nnc(SCC(=O)NCc2ccco2)s1,-6,0,nt,-3
CCN(Cc1ccccc1)C(=O)CS(=O)(=O)c1ccccc1,-7,0,nt,-2
CCCCc1nc2sc3c(=O)n(N)cnc3c2c2c1CCC2,7,3.0*,-0.013,-4
N/C(Cc1ccc(Cl)cc1)=N\OC(=O)c1cccc2ccccc12,98*,0,nt,10
Cc1c(NC(=O)COC(=O)c2ccc(Br)o2)c(=O)n(-c2ccccc2)n1C,0,-1,0.43,0
CS(=O)(=O)N1CCC(Oc2ccccc2C(=O)NC(C2CC2)C2CC2)CC1,-21,-1,1.4,-2
CCOC(=O)c1cccc2c1-c1ccccc1/C2=N/O,73*,0,0.088,13
CCCCc1ccc(NC(=S)NCc2ccccc2OC)cc1,65*,1,-0.54,13
Cc1ccc(S(=O)(=O)N2CCC(=O)N(CCOCc3ccc(Cl)cc3)CC2)cc1,30,-1,-0.12,4
CC1CC(C)CN(CC(C)(C)NS(=O)(=O)c2ccccc2)C1 (stereo not drawn),11,1,nt,2
N#Cc1c(N)n(CCOC(=O)c2cccc([N+](=O)[O-])c2)c2nc3ccccc3nc12,-13,0,nt,-1
Nc1ccc(C(=O)OC2CCOC2=O)cc1[N+](=O)[O-] (stereo not drawn),-10,1,-0.12,1
O=C(O)CCc1ccc(-c2ccccc2)n1Cc1ccco1,0,0,0.29,3
O=C(CSC1=NC2(CCCCC2)N=C1c1ccccc1)Nc1ccc2c(c1)OCCO2,24,-1,0.5,-5
Cc1ccc(O)c(C(=O)/C=C/c2ccc3c(c2)OCCCO3)c1,61*,1,nt,-41
COCCNC(=O)/C(C#N)=C/c1cccs1,nt,1,nt,nt
O=C(/C=C/c1ccc(O)c(O)c1)OC1C(O)CC(OC(=O)/C=C/c2ccc(O)c(O)c2)(C(=O)O)CC1O (stereo not drawn),nt,1,nt,nt
CC(C)c1ccc(NC(=S)N(C)CCc2ccccn2)cc1,74*,-1,nt,6
COC(=O)CNC(=O)CNC(=O)c1nn(-c2ccc(OC)c(Cl)c2)c(=O)c2ccccc12,76*,-1,nt,2
COc1cccc(N2CCN(C(=O)/C=C/c3ccco3)CC2)c1,6,0,0.22,0
SMILES,WT yeast gro inh,PERK inh,ROMK primary,Arbovirus anti
CCOC(=O)Cc1nnc(NC(=O)c2ccccc2OCC)s1,12,-1,0.22,78*
COc1ccc2nc(NC(=O)C3=NN(c4ccccc4)C(=O)CC3)sc2c1,19,0,nt,48*
NNc1nc2ccc(F)cc2s1,65*,-1,nt,13
Nc1c(C(=O)N2CCCC2)sc2nc(-c3ccccc3)ccc12,nt,1,0.0099,nt
C=C(C)C1CC=C(C)/C(=N\NC(=O)CNc2cccc3ccccc23)C1 (stereo not drawn),21,1,nt,-7
Cc1nc2cc(-c3ccc(Cl)cc3)nn2c(C)c1CCC(=O)NC(C)c1ccc2c(c1)OCCO2 (stereo not drawn),71*,-1,0.28,-8
CCN1CCN(C(=O)c2ccccc2N(Cc2ccccc2)S(=O)(=O)c2ccc(OC)cc2)CC1,nt,-1,nt,nt
O=C(Cn1c(=O)c(=O)n(Cc2ccccc2)c2ccc(Cl)cc21)Nc1cccc(F)c1,-4,0,nt,10
O=C(Nc1ccc(F)cc1)c1ccccc1NS(=O)(=O)N1CCCC1,34,0,-1.1,19
O=C(Nc1nnc(C2=COCCO2)o1)c1ccc(Cl)cc1,60*,1,nt,-21
CC(C)(C)NC(=S)NC(=O)C12CCC3CC(CC(C3)C1)C2,73*,1,-0.86,-2
CCOC(=O)c1c(C)[nH]c(C)c1C(=O)COC(=O)/C=C/c1cccc(C(F)(F)F)c1,58*,-1,-0.18,17
CCc1nnc(NC(=O)C2Cc3ccccc3CN2S(=O)(=O)c2ccc(C)cc2)s1 (stereo not drawn),79*,-1,nt,-18
